Bioassay records (PubChem BioAssay)
KCNH2 WT inh: inhibitors of human wildtype KCNH2 potassium channel | U2OS, BacMam KCNH2, thallium flux FluxOr; active compounds read low | hit rate 0.37% among 340,000 | activity change, % at 1.84 µM | Q12809;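 active means maximum activity change below -70%; inconclusive means maximum activity change between -70% and -50%; inactive means maximum activity change above -50%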
Target sequence (Q12809 whole entry, looked up): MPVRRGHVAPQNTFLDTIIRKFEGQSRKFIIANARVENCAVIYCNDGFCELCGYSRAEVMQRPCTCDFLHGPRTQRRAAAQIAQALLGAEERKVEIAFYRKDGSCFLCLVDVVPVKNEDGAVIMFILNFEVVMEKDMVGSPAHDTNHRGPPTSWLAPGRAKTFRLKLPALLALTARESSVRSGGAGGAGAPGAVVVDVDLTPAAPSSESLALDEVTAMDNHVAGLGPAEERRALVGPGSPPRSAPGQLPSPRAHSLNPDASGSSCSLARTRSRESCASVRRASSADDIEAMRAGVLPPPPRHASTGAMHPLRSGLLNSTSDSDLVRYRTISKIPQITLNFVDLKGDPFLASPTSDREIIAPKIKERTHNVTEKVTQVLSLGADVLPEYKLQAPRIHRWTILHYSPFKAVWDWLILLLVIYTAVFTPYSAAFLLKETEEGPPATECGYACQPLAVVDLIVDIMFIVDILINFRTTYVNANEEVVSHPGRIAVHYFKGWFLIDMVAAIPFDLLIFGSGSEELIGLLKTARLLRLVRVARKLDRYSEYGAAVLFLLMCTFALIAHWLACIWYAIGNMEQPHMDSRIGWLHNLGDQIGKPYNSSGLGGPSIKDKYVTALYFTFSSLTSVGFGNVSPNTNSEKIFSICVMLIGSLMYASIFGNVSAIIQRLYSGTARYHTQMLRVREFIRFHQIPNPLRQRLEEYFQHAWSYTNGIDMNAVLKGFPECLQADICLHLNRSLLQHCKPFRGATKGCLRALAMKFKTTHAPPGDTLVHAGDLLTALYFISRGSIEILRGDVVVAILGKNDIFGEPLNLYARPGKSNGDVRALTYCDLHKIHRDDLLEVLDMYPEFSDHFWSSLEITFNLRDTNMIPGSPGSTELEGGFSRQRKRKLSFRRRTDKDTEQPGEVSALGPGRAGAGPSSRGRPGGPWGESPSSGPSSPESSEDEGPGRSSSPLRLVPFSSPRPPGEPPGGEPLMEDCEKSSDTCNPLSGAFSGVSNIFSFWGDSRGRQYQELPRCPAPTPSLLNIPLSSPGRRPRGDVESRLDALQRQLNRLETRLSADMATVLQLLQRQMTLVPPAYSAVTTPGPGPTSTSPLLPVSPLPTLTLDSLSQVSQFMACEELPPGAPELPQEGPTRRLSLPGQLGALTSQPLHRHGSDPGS
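U2OS cells were transduced with wild-type KCNH2 virus (2.03 x 10^8 / mL) for 4 h at room temperature, then cultured overnight at 37 C. Thallium flux was read with FluxOr dye. Rate constants were normalized to DMSO controls.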
KCNH2 3.1 block: blocks the human KCNH2 3.1 channel isoform; hit rate 0.95% among 340,000; activity change, % (tested at about 1.8 µM); U2OS KCNH2 3.1, thallium flux FluxOr; active compounds read low;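 active means maximum activity change below -70%; inconclusive means maximum activity change from -70% to -50%; inactive means maximum activity change above -50%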;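 further: thallium influx rate constant from kinetic fluorescence after stimulation buffer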
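We transduce U2OS cells with the mutant 3.1 virus, culture them overnight, load FluxOr with Red40 quencher for 45 min, then add stimulation buffer and read kinetically for 2 min to derive a normalized rate constant.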
MLL CXXC-DNA inh: blocks binding of human MLL CXXC domain to DNA | AID 2662 | hit rate 0.037% among 290,000 | MLL-CXXC / FITC-HOXA9 DNA fluorescence polarization | Q03164 | Potency, µM (highest dose often 115 µM), most hits filed as inhibitors; active means well fitted inhibition curve with a large enough effect in the polarisation, with a control signal flat, not every such curve was filed as active; inconclusive means small, poorly fitted or top-dose-only effect, or effect the other way, or a change in a side signal; inactive means no such curve, though single readings can be large or run the other way; the % refers to the polarisation
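Fluorescence polarization: 7 uM MLL-CXXC (stock) preincubated 5 min with compounds, then 50 nM fluorescein-HOX-A9 DNA (stock) added; 30 min ambient. Buffer 50 mM Tris-HCl pH 7.5, 50 mM NaCl, 1 mM DTT, 0.05% BSA.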
Menin-MLL FL inh: displaces fluorescein MLL peptide from human menin; 290,000 tested, under 10 active; FP activity change, % at 61.4 µM; AID 1766; Fluorescence polarization, fluorescein-MLL peptide displacement from menin; active means well fitted curve in the direction sought with a large enough effect in the polarisation, not every such curve was filed as active; inconclusive means small, poorly fitted or top-dose-only effect, or effect the other way, or a change in a side signal; inactive means no such curve, though single readings can be large or run the other way; the % refers to the polarisation
Menin-MLL TR inh: menin-MLL binding inhibition, Texas Red mutant peptide | O00255 | Menin + Texas Red MLL mutant peptide, fluorescence polarization | Potency, µM (highest dose often 61.6 µM), hits mostly inhibitors | hit rate 0.23% among 270,000; active means well fitted inhibition curve with a large enough effect in the polarisation, with a control signal flat, not every such curve was filed as active; inconclusive means small, poorly fitted or top-dose-only effect, or effect the other way, or a change in a side signal; inactive means no such curve, though single readings can be large or run the other way; the % refers to the polarisation
Of the large screens only hits and unclear results are named; the others gave an inactive call. Hits are enriched below; roughly 1.1% of the tested compounds scored in any of these assays.

COc1cccc(NC(=O)CN2C(=O)CSc3nc(C)cc(C)c32)c1	none (no result: MLL CXXC-DNA inh)
Cc1cccc(OCC(=O)Nc2ccc3c(c2)nc(CN2CCCCC2)n3C)c1	none (no result: Menin-MLL TR inh)
COC(=O)NC(c1cccc(F)c1)C(C(C)=O)C(=O)OC (stereo not drawn)	none (no result: KCNH2 WT inh, KCNH2 3.1 block, MLL CXXC-DNA inh)
CC/C(=N\NC(=O)CNC(=O)/C=C/c1ccc(OC)cc1)c1ccccc1	KCNH2 WT inh -136
c1cncc(-c2nnc(C3CCCCC3)o2)c1	KCNH2 3.1 block -80
COc1ccc(CN2CCC(CO)(CCOc3ccccc3)CC2)c(OC)c1C	KCNH2 3.1 block inconclusive, Menin-MLL TR inh inconclusive
CCCCCCOC(=O)C[N+](C)(C)CCOC1CC2CCC1(C)C2(C)C (stereo not drawn)	Menin-MLL TR inh 16µM
CC(=O)c1c(OCC(=O)O)ccc2c(C)cc(=O)oc12	KCNH2 3.1 block -117
CC[C@H](C)[C@H](NC(=O)[C@H](C)NC(=O)[C@H](CC(=O)O)NC(=O)[C@H](CO)NC(=O)[C@@H](N)Cc1cnc[nH]1)C(=O)N[C@@H](Cc1ccccc1)C(=O)N[C@H](C(=O)N[C@@H](CCC(N)=O)C(=O)N[C@@H](CCC(N)=O)C(=O)N[C@@H](Cc1ccc(O)cc1)C(=O)N[C@@H](CO)C(=O)N[C@@H](CCCCN)C(=O)N[C@@H](CC(C)C)C(=O)N[C@@H](CC(C)C)C(=O)N[C@@H](C)C(=O)N[C@@H](CCCCN)C(=O)N[C@@H](CC(C)C)C(=O)N[C@@H](C)C(=O)N[C@@H](CC(C)C)C(=O)N[C@@H](CCC(N)=O)C(=O)N[C@@H](CCCCN)C(=O)N[C@@H](Cc1ccc(O)cc1)C(=O)N[C@@H](CC(C)C)C(=O)N[C@@H](C)C(=O)N[C@@H](CO)C(=O)N[C@H](C(=O)N[C@@H](CC(C)C)C(=O)NCC(=O)N[C@@H](CO)C(=O)N[C@@H](CCCNC(=N)N)C(=O)N[C@H](C(=O)N[C@@H](CO)C(=O)N1CCC[C@H]1C(=O)N1CCC[C@H]1C(=O)N1CCC[C@H]1C(N)=O)[C@@H](C)O)[C@@H](C)CC)[C@@H](C)O	none (no result: KCNH2 WT inh, KCNH2 3.1 block, MLL CXXC-DNA inh)
Cc1c(C(=O)N2CCN(CC(=O)Nc3ccccc3Cl)CC2)oc2ccc(Br)cc12	KCNH2 3.1 block -73.4 (no result: MLL CXXC-DNA inh, Menin-MLL FL inh, Menin-MLL TR inh)
COc1ccc(N)c2c1C(=O)c1ccccc1C2=O	KCNH2 3.1 block -98, MLL CXXC-DNA inh inconclusive, Menin-MLL TR inh inconclusive
COc1ccc(CC(O)CC2c3c(cc4c(c3OC)OCO4)CCN2C)cc1 (stereo not drawn)	KCNH2 3.1 block -97, Menin-MLL TR inh inconclusive
COc1ccc(CN2CCN(Cc3c[nH]c4ccccc34)CC2)c(OC)c1	KCNH2 3.1 block -102 (no result: MLL CXXC-DNA inh, Menin-MLL FL inh, Menin-MLL TR inh)
CCC1CC(C(=O)Nc2ccccc2)C(=O)O1 (stereo not drawn)	none (no result: MLL CXXC-DNA inh, Menin-MLL FL inh, Menin-MLL TR inh)
Cn1cc(CN2CCC(n3nccc3NC(=O)c3ccccc3Cl)CC2)cn1	none
Cc1nn(CC(=O)NCCCN2CCN(Cc3ccccc3)CC2)c(=O)c2cc(-c3ccccc3)nn12	none (no result: Menin-MLL FL inh, Menin-MLL TR inh)
N=c1c(C(=O)NCc2ccc(F)cc2)cc2c(=O)n3ccccc3nc2n1CC1CCCO1 (stereo not drawn)	KCNH2 WT inh -122.3, KCNH2 3.1 block -86.0
N=c1c(C(=O)NCC2CCCO2)cc2c(=O)n3ccccc3nc2n1Cc1ccc(Cl)cc1 (stereo not drawn)	KCNH2 3.1 block -130.6 (no result: Menin-MLL FL inh, Menin-MLL TR inh)
CC(=O)c1cccc(NS(=O)(=O)N(C)C)c1	none
CCOC(=O)C1=C(O)/C(=C/c2cn(CC(=O)N3CCCC3)c3ccccc23)SC1=Nc1ccccc1	KCNH2 WT inh -102, MLL CXXC-DNA inh inconclusive, Menin-MLL FL inh inconclusive
COC(=O)c1ccc(NC(=O)CN2CCCC2)cc1	none
CCN(Cc1ccccc1)C1CCN(Cc2ccc(SC)cc2)CC1	none
O=C1CCCCc2sc(Br)c([N+](=O)[O-])c2N1	none (no result: Menin-MLL TR inh)
Cc1cc(N2CCN(S(=O)(=O)c3ccc(Cl)cc3)CC2)c2ccccc2n1	KCNH2 WT inh inconclusive, KCNH2 3.1 block -95.1
COC1=Nc2ccccc2/C=C\c2ccccc21	none (no result: MLL CXXC-DNA inh, Menin-MLL FL inh, Menin-MLL TR inh)
Cc1c(NC(=S)NC(=O)c2ccc(COc3ccccc3)cc2)cccc1C(=O)O	KCNH2 WT inh -231, Menin-MLL TR inh inconclusive
COc1ccc(OCC(=O)Nc2ccc3c(c2)nc(CCN2CCCCC2)n3C)cc1	KCNH2 3.1 block -72.4
COc1ccc(C2NCCC3(O)CCCCC23)c(OC)c1OC (stereo not drawn)	KCNH2 WT inh -296
CCOC(=O)C1=C(CSc2nc(CC)c(C)cc2C#N)OC(N)=C(C#N)C1c1ccccc1 (stereo not drawn)	none
COc1ccc(Br)cc1CN(C)CC(O)COc1ccc(Br)cc1 (stereo not drawn)	KCNH2 3.1 block -75
Cc1ccc2[nH]c(=O)c(CN(Cc3ccc4c(c3)OCO4)Cc3nnnn3C3CCCC3)cc2c1	KCNH2 3.1 block -128
O=C(NCCc1nc2ccccc2[nH]1)/C(=C/c1ccc2c(c1)OCO2)NC(=O)c1ccccc1Cl	KCNH2 WT inh inconclusive, KCNH2 3.1 block -77
Cc1cc(NC(=O)CSCC(=O)N(C)Cc2ccc(Cl)c(Cl)c2)no1	KCNH2 WT inh -95 (no result: Menin-MLL FL inh, Menin-MLL TR inh)
Nc1nc2ccccc2n1/N=C/c1ccc(-c2ccccc2)o1	KCNH2 3.1 block -87
Cc1c(NC(=S)NC(=O)c2cccc3ccccc23)cccc1C(=O)O	none
CCCc1cc(=O)oc2cc(OC(C)C(=O)NCC3CCC(C(=O)O)CC3)ccc12 (stereo not drawn)	none
CN[C@H](C)C(=O)NC[C@H]1O[C@@H](n2cnc3c(N)ncnc32)[C@H](O)[C@@H]1O	none (no result: MLL CXXC-DNA inh, Menin-MLL FL inh, Menin-MLL TR inh)
[2H]C([2H])(CCOS(N)(=O)=O)c1ccccc1	none
Cc1cnc(CN2CCc3c([nH]c4ccccc34)C2C2CCCCC2)[nH]1 (stereo not drawn)	KCNH2 3.1 block -72
Cc1ccc(OCC(=O)Nc2ccc3c(c2)nc(CCN2CCCCC2)n3C)cc1	KCNH2 3.1 block inconclusive
C/C(=C(/CCO)SS/C(CCO)=C(\C)N(C=O)Cc1cnc(C)nc1N)N(C=O)Cc1cnc(C)nc1N	none (no result: KCNH2 WT inh, KCNH2 3.1 block)
COC(=O)c1c(NC(=O)Cc2ccccc2)sc(C)c1C	none
COc1ccc(CCn2c(=N)c(C(=O)NC3CCCCC3)cc3c(=O)n4ccccc4nc32)cc1	KCNH2 WT inh inconclusive, KCNH2 3.1 block -86.7, MLL CXXC-DNA inh inconclusive (no result: Menin-MLL FL inh, Menin-MLL TR inh)
COC(=O)/C=C/c1cccc(N(Cc2ccc(-c3ccc(N(C)C)cc3)cc2)C(=O)C2CCCCC2)c1	none (no result: KCNH2 WT inh, KCNH2 3.1 block, MLL CXXC-DNA inh)
Cc1cc(C(=O)N/N=C/c2cccc(OC(=O)c3cccc(Br)c3)c2)n[nH]1	KCNH2 WT inh -151, KCNH2 3.1 block -191 (no result: Menin-MLL FL inh, Menin-MLL TR inh)
COc1ccc(CCn2c(=N)c(C(=O)NC3CCCC3)cc3c(=O)n4cccc(C)c4nc32)cc1	none (no result: Menin-MLL FL inh, Menin-MLL TR inh)
COc1ccccc1C(CCN(Cc1cccs1)C(C)=O)c1ccco1 (stereo not drawn)	KCNH2 3.1 block -74
CC(=O)Nc1ccc(Sc2ncccc2C(=O)Nc2ccc(OC(F)(F)F)cc2)cn1	KCNH2 3.1 block -86, MLL CXXC-DNA inh inconclusive
COc1ccc(CN2CCN(Cc3c[nH]c4ccccc34)CC2)cc1	Menin-MLL TR inh inconclusive
C[C@H](CO)N1C[C@H](C)[C@@H](CN(C)S(C)(=O)=O)Oc2c(NC(=O)Nc3ccc4c(c3)OCO4)cccc2C1=O	none (no result: MLL CXXC-DNA inh, Menin-MLL FL inh, Menin-MLL TR inh)
CCOC(=O)Cc1nn[nH]n1	KCNH2 3.1 block -128
